{"source": "PubChem BioAssay AID1159580", "about": "(chemical genetic matrix, 2015)", "assay": "chemical genetic growth profiling, strain panel (AID 1159580);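 note: tested at 20 µM; growth read once vehicle control cultures reached saturation at 30 °C; 1 = growth at the plate median or of vehicle wells; lower values mean less growth of the strain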", "details": "S. cerevisiae deletion strains, growth OD", "note": "Values joined by “and” are separate entries in the source; they are usually repeats but may differ in a detail not shown here. Identical values can stand only once. In all, about 5,500 compounds went through this assay and about 2,000 (36%) were called active. About 18% were inconclusive and are not listed. This is one part of the list. A number with no mark means an inactive call. Cut-off read from the data, not from the text of the source: active = normalized growth mostly below about 0.91 (no sharp cut-off); inconclusive = no clear call, values can overlap the other calls; inactive = mostly above about 0.92.", "data": [{"smiles": "CC(=O)OC[C@@]1(O)C[C@@]23CCC4c5ccoc5CC[C@]4(C)C2CC[C@@H]1C3", "note": "(some centres not stated)", "values": [{"measurement": "normalized growth", "setting": "locus YAL013W, strain DEP1, hits give low values", "value": 0.985}, {"measurement": "normalized growth", "setting": "locus YAL021C, strain ccr4, hits give low values", "value": 1.03}, {"measurement": "normalized growth", "setting": "locus YAL026C, strain drs2, hits give low values", "value": "0.901 (active)"}, {"measurement": "normalized growth", "setting": "locus YAL030W, strain snc1, hits give low values", "value": 1.02}, {"measurement": "normalized growth", "setting": "locus YBL061C, strain skt5, hits give low values", "value": 0.988}, {"measurement": "normalized growth", "setting": "locus YBR009C, strain hhf1, hits give low values", "value": 0.97}, {"measurement": "normalized growth", "setting": "locus YBR021W, strain FUR4, hits give low values", "value": 0.964}, {"measurement": "normalized growth", "setting": "locus YBR023C, strain chs3, hits give low values", "value": 0.953}, {"measurement": "normalized growth", "setting": "locus YBR171W, strain sec66, hits give low values", "value": 0.986}, {"measurement": "normalized growth", "setting": "locus YBR229C, strain ROT2, hits give low values", "value": 0.998}, {"measurement": "normalized growth", "setting": "locus YBR231C, strain swc5, hits give low values", "value": 1.01}, {"measurement": "normalized growth", "setting": "locus YBR279W, strain paf1, hits give low values", "value": 1.02}, {"measurement": "normalized growth", "setting": "locus YCL011C, strain gbp2, hits give low values", "value": 0.998}, {"measurement": "normalized growth", "setting": "locus YCL016C, strain dcc1, hits give low values", "value": 0.975}, {"measurement": "normalized growth", "setting": "locus YCL029C, strain bik1, hits give low values", "value": 0.963}, {"measurement": "normalized growth", "setting": "locus YCL061C, strain MRC1, hits give low values", "value": 0.98}, {"measurement": "normalized growth", "setting": "locus YCL069W, strain vba3, hits give low values", "value": 1}, {"measurement": "normalized growth", "setting": "locus YCR088W, strain abp1, hits give low values", "value": 0.997}, {"measurement": "normalized growth", "setting": "locus YDL005C, strain med2, hits give low values", "value": 1.02}, {"measurement": "normalized growth", "setting": "locus YDL035C, strain GPR1, hits give low values", "value": 0.899}, {"measurement": "normalized growth", "setting": "locus YDL040C, strain nat1, hits give low values", "value": 1}, {"measurement": "normalized growth", "setting": "locus YDL074C, strain BRE1, hits give low values", "value": 0.88}, {"measurement": "normalized growth", "setting": "locus YDL101C, strain DUN1, hits give low values", "value": 0.986}, {"measurement": "normalized growth", "setting": "locus YDL134C, strain PPH21, hits give low values", "value": 0.973}, {"measurement": "normalized growth", "setting": "locus YDL185W, strain tfp1, hits give low values", "value": 0.968}, {"measurement": "normalized growth", "setting": "locus YDL192W, strain arf1, hits give low values", "value": 0.932}, {"measurement": "normalized growth", "setting": "locus YDR001C, strain nth1, hits give low values", "value": 1}, {"measurement": "normalized growth", "setting": "locus YDR069C, strain doa4, hits give low values", "value": 1.02}, {"measurement": "normalized growth", "setting": "locus YDR101C, strain arx1, hits give low values", "value": 0.965}, {"measurement": "normalized growth", "setting": "locus YDR137W, strain rgp1, hits give low values", "value": "0.805 (active)"}, {"measurement": "normalized growth", "setting": "locus YDR150W, strain NUM1, hits give low values", "value": 0.948}, {"measurement": "normalized growth", "setting": "locus YDR159W, strain sac3, hits give low values", "value": 0.991}, {"measurement": "normalized growth", "setting": "locus YDR162C, strain NBP2, hits give low values", "value": 0.97}, {"measurement": "normalized growth", "setting": "locus YDR195W, strain ref2", "value": 0.993}, {"measurement": "normalized growth", "setting": "locus YDR297W, strain sur2, hits give low values", "value": 1.01}, {"measurement": "normalized growth", "setting": "locus YDR318W, strain mcm21, hits give low values", "value": "0.911 (active)"}, {"measurement": "normalized growth", "setting": "locus YDR334W, strain swr1, hits give low values", "value": 1.01}, {"measurement": "normalized growth", "setting": "locus YDR335W, strain msn5, hits give low values", "value": 1}, {"measurement": "normalized growth", "setting": "locus YDR388W, hits give low values", "value": 0.977}, {"measurement": "normalized growth", "setting": "locus YDR392W, strain spt3, hits give low values", "value": "0.576 (active)"}, {"measurement": "normalized growth", "setting": "locus YDR502C, strain sam2, hits give low values", "value": 0.956}, {"measurement": "normalized growth", "setting": "locus YEL003W, strain gim4, hits give low values", "value": 1}, {"measurement": "normalized growth", "setting": "locus YEL037C, strain rad23, hits give low values", "value": 0.992}, {"measurement": "normalized growth", "setting": "locus YEL061C, strain CIN8 (second series), hits give low values", "value": 1}, {"measurement": "normalized growth", "setting": "locus YEL061C, strain CIN8, hits give low values", "value": 0.986}, {"measurement": "normalized growth", "setting": "locus YER015W, strain faa2, hits give low values", "value": 1.01}, {"measurement": "normalized growth", "setting": "locus YER016W, strain bim1, hits give low values", "value": 0.996}, {"measurement": "normalized growth", "setting": "locus YER110C, hits give low values", "value": 0.95}, {"measurement": "normalized growth", "setting": "locus YER111C, strain swi4, hits give low values", "value": 0.995}, {"measurement": "normalized growth", "setting": "locus YER155C, strain BEM2 (second series), hits give low values", "value": 0.987}, {"measurement": "normalized growth", "setting": "locus YER155C, strain BEM2, hits give low values", "value": 0.972}, {"measurement": "normalized growth", "setting": "locus YER167W, strain BCK2, hits give low values", "value": 0.929}, {"measurement": "normalized growth", "setting": "locus YFR010W, strain ubp6, hits give low values", "value": 0.985}, {"measurement": "normalized growth", "setting": "locus YGL078C, strain dbp3, hits give low values", "value": 0.966}, {"measurement": "normalized growth", "setting": "locus YGL086W, strain mad1, hits give low values", "value": 0.931}, {"measurement": "normalized growth", "setting": "locus YGL167C, strain pmr1, hits give low values", "value": 1}, {"measurement": "normalized growth", "setting": "locus YGL173C, strain kem1, hits give low values", "value": 1.03}, {"measurement": "normalized growth", "setting": "locus YGL227W, strain vid30, hits give low values", "value": 1.01}, {"measurement": "normalized growth", "setting": "locus YGL240W, strain doc1, hits give low values", "value": 1}, {"measurement": "normalized growth", "setting": "locus YGL248W, strain PDE1, hits give low values", "value": 0.98}, {"measurement": "normalized growth", "setting": "locus YGL253W, strain hxk2, hits give low values", "value": "0.91 (active)"}, {"measurement": "normalized growth", "setting": "locus YGR078C, strain PAC10, hits give low values", "value": 0.934}, {"measurement": "normalized growth", "setting": "locus YGR135W, strain pre9, hits give low values", "value": 0.95}, {"measurement": "normalized growth", "setting": "locus YGR229C, strain SMI1, hits give low values", "value": "0.804 (active)"}, {"measurement": "normalized growth", "setting": "locus YGR252W, strain gcn5, hits give low values", "value": 0.912}, {"measurement": "normalized growth", "setting": "locus YHR013C, strain ard1, hits give low values", "value": "1.19 [resistant] (active)"}, {"measurement": "normalized growth", "setting": "locus YHR027C, strain rpn1, hits give low values", "value": 1.01}, {"measurement": "normalized growth", "setting": "locus YHR030C, strain SLT2, hits give low values", "value": "0.943 and 0.867"}, {"measurement": "normalized growth", "setting": "locus YHR079C, strain IRE1 (second series), hits give low values", "value": "0.924 (active)"}, {"measurement": "normalized growth", "setting": "locus YHR079C, strain IRE1, hits give low values", "value": 0.918}, {"measurement": "normalized growth", "setting": "locus YHR094C, strain hxt1, hits give low values", "value": 0.96}, {"measurement": "normalized growth", "setting": "locus YHR129C, strain ARP1, hits give low values", "value": 0.985}, {"measurement": "normalized growth", "setting": "locus YHR142W, strain chs7, hits give low values", "value": "0.846 (active)"}, {"measurement": "normalized growth", "setting": "locus YHR200W, strain rpn10, hits give low values", "value": 0.96}, {"measurement": "normalized growth", "setting": "locus YIL066C, strain RNR3, hits give low values", "value": 0.981}, {"measurement": "normalized growth", "setting": "locus YIL073C, strain SPO22, hits give low values", "value": 0.991}, {"measurement": "normalized growth", "setting": "locus YIL125W, strain kgd1, hits give low values", "value": 0.965}, {"measurement": "normalized growth", "setting": "locus YIR030C, strain dcg1, hits give low values", "value": 0.974}, {"measurement": "normalized growth", "setting": "locus YJL092W, strain hpr5, hits give low values", "value": 1}, {"measurement": "normalized growth", "setting": "locus YJL095W, strain BCK1 (second series), hits give low values", "value": 1.01}, {"measurement": "normalized growth", "setting": "locus YJL095W, strain BCK1, hits give low values", "value": "0.909 and 0.89"}, {"measurement": "normalized growth", "setting": "locus YJL115W, strain asf1, hits give low values", "value": 1.01}, {"measurement": "normalized growth", "setting": "locus YJL129C, strain trk1, hits give low values", "value": 0.984}, {"measurement": "normalized growth", "setting": "locus YJL134W, strain LCB3, hits give low values", "value": 0.973}, {"measurement": "normalized growth", "setting": "locus YJL154C, strain vps35, hits give low values", "value": 1}, {"measurement": "normalized growth", "setting": "locus YJL164C, strain tpk1, hits give low values", "value": 0.973}, {"measurement": "normalized growth", "setting": "locus YJL166W, strain qcr8, hits give low values", "value": 0.996}, {"measurement": "normalized growth", "setting": "locus YJL168C, strain set2, hits give low values", "value": 0.983}, {"measurement": "normalized growth", "setting": "locus YJL187C, strain SWE1 (second series), hits give low values", "value": 0.961}, {"measurement": "normalized growth", "setting": "locus YJL187C, strain SWE1, hits give low values", "value": 1.01}, {"measurement": "normalized growth", "setting": "locus YJR043C, strain POL32, hits give low values", "value": 0.954}, {"measurement": "normalized growth", "setting": "locus YJR066W, strain TOR1, hits give low values", "value": "0.825 (active)"}]}]}
